# Laboratory results: PubChem BioAssay (NCI)
# Compounds without any hit were thinned out: in the full panel of roughly 79,000, 15% have a hit. Values without a mark were called inactive. The source made the active and inactive calls. Cut-off read from the data, not from the text of the source: active = growth inhibition above about 70%; inactive = the rest.
# Test: NCI Yeast Anticancer Drug Screen. Data for the CLN2oe strain (AID 163);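 note: 0% = growth of vehicle-only control cultures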
# Details: S. cerevisiae CLN2oe strain, active compounds read high
# Protocol: Growth inhibition of yeast strains with defined genetic alterations is measured as a screen for potential anti-cancer activity. Selected strains with alterations in DNA damage repair or cell cycle control were exposed to compounds and growth inhibition was measured relative to vehicle treated controls. The strain used in this assay is CLN2oe
SMILES,growth inhibition (at 1.2 µM),growth inhibition (at 3.7 µM),growth inhibition (at 11.0 µM),growth inhibition (at 33.0 µM),growth inhibition (at 100.0 µM)
CCOc1ccccc1N1C(=O)CC(Sc2ccccc2N)C1=O (stereo not given),10%,6%,1%,-15%,-19%
CC[C@@]1(OC(=O)CN(C)C)C(=O)OCc2c1cc1n(c2=O)Cc2cc3ccccc3nc2-1,-7%,2%,31%,73% (active),87% (active)
O=CC(=C(I)I)c1ccccc1,-1%,-3%,23%,98% (active),98% (active)
Cc1ccc(P(c2ccc(C)cc2)c2ccc(C)cc2)cc1,8%,4%,4%,10%,18%
Cc1ccc(C(C)C)c(C(=C2C=CC(=[N+](C)C)C=C2)c2c(C(C)C)ccc(C)c2O)c1O,2%,26%,97% (active),93% (active),75% (active)
c1ccc2cc(OCC3CO3)c(OCC3CO3)cc2c1 (stereo not given),-10%,-2%,-11%,-6%,35%
CCOC(=O)/C=C1\CCCn2c1ncc(C(=O)OCC)c2=O,3%,4%,7%,12%,13%
O=C(/C(=C/c1ccccc1)CBr)c1ccccc1,2%,6%,47%,95% (active),99% (active)
